The values below come from the supplement of paper PMC10849652.

Common to all, as to experiment: log2 fold change, soluble protein after heating vs DMSO (PISA); higher = thermal stabilisation; K562 cells, 10 uM, 30 min; active = over 0.2 and 3.5 SD of the protein, either way, in both replicates (recomputed)
Compound in assay [1]: NC(=O)Nc1cc(-c2cccc(F)c2)sc1C(=O)N[C@H]1CCCNC1
Put shortly:
(§1)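 Aliquots of K562 cells (2×10^6 cells/mL) treated with 10 μM compound for 30 min were heated for 3 min over 48°C-58°C. After pooling and extraction in PBS with 0.5% NP-40 at 4°C, soluble protein from a 21,000xg, 90 min spin was quantified by TMTpro 16plex LC-MS/MS with channel sums equalised. Thermal stability is expressed against control samples, from duplicates, as a log2 fold change.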

Compound in assay [2]: NC(=O)c1cnc(N[C@@H]2CCCC[C@@H]2N)nc1Nc1cccc(-n2nccn2)c1
Put shortly: as §1

Compound in assay [3]: NC1(c2ccc(-c3nc4ccn5c(=O)[nH]nc5c4cc3-c3ccccc3)cc2)CCC1
Summed up: as §1

Compound in assay [4]: NCC(=O)Nc1ccc(-n2nc(C(F)(F)F)cc2-c2ccc3c(ccc4ccccc43)c2)cc1
Put shortly:
as §1

Compound in assay [5]: Nc1ccccc1NC(=O)c1ccc(CNC(=O)OCc2cccnc2)cc1 [entinostat]
Put shortly: as §1

Compound in assay [6]: O=C(CCCCCCC(=O)Nc1ccccc1)NO [vorinostat]
Put shortly: as §1

Compound in assay [7]: O=C(CCCCCCNC(=O)c1cnc(N(c2ccccc2)c2ccccc2Cl)nc1)NO [citarinostat]
Summed up: as §1

Compound in assay [8]: O=C(O)c1ccc2c(c1)nc(Nc1cccc(Cl)c1)c1ccncc12 [silmitasertib]
Summed up: as §1

Compound in assay [9]: O=C1NC(=O)C(c2cnc3ccccn23)=C1c1cn2c3c(cc(F)cc13)CN(C(=O)N1CCCCC1)CC2
Summed up:
as §1

Compound in assay [10]: c1cc(OCCN2CCCCC2)cc(-c2n[nH]c3ccc(-c4nnc[nH]4)cc23)c1
Summed up: as §1

Of roughly 7,900 targets only a part is listed; those with a hit were picked by preference. About 0.6% of all pairs of compound and target were hits. Values without a mark were called inactive.

Sequence of UniProt Q969Z0 (Q969Z0 whole entry, looked up): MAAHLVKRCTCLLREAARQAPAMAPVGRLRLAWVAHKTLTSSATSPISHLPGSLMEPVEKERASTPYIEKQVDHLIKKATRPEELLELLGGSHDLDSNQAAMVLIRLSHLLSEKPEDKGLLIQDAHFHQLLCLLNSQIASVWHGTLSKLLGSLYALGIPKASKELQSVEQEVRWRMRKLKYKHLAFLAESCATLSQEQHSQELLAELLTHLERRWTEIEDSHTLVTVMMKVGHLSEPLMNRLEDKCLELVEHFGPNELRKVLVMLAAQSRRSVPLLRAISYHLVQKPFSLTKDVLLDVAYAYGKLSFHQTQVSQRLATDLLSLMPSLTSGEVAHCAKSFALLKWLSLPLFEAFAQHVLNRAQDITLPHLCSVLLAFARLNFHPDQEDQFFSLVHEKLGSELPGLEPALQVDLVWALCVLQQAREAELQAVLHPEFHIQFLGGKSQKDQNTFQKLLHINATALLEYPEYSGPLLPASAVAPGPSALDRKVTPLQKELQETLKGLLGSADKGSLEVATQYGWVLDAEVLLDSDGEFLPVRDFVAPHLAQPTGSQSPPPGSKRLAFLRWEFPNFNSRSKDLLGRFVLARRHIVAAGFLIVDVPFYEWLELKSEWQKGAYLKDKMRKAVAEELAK
Sequence of UniProt Q9UQ35 (Q9UQ35 whole entry, looked up): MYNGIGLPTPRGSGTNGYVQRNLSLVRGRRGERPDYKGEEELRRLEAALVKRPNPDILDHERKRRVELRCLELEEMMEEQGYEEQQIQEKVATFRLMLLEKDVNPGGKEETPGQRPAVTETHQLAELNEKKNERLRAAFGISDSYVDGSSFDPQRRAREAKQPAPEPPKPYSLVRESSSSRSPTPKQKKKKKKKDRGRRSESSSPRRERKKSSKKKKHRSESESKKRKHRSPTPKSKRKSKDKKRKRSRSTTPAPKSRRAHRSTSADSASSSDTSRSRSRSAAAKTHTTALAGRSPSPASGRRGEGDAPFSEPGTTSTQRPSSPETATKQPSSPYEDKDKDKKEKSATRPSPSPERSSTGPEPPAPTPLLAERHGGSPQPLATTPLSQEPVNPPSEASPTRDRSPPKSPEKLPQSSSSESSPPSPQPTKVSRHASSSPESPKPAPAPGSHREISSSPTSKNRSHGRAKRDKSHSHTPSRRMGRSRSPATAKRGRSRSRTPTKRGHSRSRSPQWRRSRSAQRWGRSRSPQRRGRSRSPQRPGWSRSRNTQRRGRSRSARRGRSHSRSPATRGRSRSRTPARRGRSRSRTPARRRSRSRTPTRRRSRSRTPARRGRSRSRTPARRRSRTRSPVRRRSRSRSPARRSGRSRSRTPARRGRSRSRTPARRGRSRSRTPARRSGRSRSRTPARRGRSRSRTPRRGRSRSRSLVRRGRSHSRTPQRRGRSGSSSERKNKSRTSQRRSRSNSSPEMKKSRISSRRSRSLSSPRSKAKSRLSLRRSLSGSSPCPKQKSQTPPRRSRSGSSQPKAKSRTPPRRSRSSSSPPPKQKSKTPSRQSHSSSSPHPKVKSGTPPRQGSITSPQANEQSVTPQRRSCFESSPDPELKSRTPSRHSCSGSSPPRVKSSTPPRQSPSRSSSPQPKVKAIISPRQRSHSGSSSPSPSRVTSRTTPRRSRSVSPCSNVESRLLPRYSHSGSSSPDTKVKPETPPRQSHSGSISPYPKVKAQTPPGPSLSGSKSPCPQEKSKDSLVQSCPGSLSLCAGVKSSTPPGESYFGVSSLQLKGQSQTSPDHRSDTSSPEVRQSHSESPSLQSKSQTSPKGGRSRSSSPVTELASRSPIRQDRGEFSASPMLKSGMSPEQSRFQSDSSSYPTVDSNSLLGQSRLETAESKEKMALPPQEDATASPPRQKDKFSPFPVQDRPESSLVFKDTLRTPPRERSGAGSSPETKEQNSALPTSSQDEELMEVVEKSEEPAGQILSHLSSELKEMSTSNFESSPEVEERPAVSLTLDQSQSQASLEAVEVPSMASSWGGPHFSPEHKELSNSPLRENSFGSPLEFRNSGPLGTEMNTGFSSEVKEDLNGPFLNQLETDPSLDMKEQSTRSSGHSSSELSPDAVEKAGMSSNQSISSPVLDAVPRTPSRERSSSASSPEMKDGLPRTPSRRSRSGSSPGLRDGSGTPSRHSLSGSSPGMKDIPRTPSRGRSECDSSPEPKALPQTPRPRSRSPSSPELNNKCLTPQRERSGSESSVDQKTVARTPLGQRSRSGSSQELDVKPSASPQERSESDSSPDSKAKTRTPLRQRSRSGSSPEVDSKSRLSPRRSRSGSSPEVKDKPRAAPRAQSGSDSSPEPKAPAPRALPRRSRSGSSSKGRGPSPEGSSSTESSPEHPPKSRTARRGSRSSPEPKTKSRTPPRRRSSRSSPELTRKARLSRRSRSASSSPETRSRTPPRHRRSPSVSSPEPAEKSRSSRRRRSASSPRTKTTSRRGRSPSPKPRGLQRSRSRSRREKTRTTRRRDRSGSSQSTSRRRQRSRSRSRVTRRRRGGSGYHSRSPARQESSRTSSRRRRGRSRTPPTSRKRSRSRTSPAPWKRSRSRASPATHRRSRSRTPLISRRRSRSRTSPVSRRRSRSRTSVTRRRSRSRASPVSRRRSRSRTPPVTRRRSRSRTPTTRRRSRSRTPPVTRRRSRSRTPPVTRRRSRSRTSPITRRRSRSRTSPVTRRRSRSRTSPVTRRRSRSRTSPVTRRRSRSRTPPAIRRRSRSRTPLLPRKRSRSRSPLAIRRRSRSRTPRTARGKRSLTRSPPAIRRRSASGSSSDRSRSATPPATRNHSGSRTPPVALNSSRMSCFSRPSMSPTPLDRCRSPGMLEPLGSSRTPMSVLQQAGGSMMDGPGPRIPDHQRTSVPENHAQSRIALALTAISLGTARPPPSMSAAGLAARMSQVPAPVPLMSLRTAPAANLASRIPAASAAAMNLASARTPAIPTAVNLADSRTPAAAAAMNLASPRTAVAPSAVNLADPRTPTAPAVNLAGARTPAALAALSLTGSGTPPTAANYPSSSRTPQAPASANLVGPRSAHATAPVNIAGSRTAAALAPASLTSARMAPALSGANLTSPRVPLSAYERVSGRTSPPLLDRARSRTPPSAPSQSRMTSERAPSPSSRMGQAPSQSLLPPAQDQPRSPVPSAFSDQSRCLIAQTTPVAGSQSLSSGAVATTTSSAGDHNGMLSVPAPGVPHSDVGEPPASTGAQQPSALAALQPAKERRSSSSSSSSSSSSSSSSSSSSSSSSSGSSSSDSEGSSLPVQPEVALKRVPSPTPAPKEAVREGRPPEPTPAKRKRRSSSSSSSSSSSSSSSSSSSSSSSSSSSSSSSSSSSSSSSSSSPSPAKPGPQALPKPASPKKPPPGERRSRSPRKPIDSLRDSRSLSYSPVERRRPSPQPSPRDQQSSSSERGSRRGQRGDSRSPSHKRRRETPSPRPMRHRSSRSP
Sequence of UniProt O95926 (O95926 whole entry, looked up): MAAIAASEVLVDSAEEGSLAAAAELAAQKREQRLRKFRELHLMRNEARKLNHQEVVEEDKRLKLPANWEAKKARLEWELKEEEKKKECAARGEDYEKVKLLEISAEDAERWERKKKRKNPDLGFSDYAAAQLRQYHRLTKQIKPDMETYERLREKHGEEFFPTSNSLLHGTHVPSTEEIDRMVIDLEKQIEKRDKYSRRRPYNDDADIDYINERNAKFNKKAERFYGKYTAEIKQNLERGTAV
Sequence of UniProt Q92544 (Q92544 whole entry, looked up): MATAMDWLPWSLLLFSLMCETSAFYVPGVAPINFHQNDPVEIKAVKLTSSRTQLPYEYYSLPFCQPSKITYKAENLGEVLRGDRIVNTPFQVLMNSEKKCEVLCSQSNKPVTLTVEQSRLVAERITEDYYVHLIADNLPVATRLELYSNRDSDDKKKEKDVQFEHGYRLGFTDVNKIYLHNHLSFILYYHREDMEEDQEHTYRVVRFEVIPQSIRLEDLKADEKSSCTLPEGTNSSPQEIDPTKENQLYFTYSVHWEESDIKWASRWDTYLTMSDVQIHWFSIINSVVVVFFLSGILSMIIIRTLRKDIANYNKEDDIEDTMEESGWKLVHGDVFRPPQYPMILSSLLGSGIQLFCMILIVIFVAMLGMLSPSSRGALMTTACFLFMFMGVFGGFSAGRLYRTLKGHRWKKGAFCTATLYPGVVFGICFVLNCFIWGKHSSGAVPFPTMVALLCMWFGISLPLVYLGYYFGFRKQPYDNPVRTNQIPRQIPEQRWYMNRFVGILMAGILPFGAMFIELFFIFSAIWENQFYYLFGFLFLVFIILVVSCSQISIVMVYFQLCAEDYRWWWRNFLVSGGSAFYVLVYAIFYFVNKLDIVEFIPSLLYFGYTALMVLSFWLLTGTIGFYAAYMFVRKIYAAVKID
Sequence of UniProt P08240 (P08240 whole entry, looked up): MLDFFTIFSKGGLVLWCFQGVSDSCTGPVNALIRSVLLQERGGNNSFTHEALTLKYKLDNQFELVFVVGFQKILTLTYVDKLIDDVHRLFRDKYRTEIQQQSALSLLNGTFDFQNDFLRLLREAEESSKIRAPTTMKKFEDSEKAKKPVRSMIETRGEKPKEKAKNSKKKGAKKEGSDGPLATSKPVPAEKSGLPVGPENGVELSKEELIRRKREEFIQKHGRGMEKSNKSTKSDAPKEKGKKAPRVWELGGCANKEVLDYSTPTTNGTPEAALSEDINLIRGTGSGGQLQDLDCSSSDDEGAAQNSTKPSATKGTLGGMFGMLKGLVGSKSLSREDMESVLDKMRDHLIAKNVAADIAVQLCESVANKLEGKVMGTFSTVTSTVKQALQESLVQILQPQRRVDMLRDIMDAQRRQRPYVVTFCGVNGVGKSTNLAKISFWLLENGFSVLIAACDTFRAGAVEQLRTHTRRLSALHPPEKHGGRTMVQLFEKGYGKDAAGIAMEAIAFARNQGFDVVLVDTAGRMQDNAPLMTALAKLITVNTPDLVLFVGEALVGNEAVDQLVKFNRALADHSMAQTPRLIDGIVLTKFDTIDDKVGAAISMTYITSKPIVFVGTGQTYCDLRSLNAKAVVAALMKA

SRRM2 (UniProt Q9UQ35): the log2 fold change is -0.004 in assay [1]; -0.055 in assay [2]; 0.005 in assay [3]; -0.036 in assay [4]; 0.025 in [5]; 0.226 in assay [6]. Besides, the log2 fold change in assay [7] was 0.071; in assay [8], -0.141; in [9], -0.225; in assay [10], -0.25.
TBRG4 (UniProt Q969Z0): the log2 fold change in assay [1] was -0.103; in assay [2] it was -0.172; in assay [3] it was -0.58; in assay [4], -0.255; in assay [5], 0.214; in assay [6] it was 0.201. The log2 fold change in [7] was 0.128; in assay [8], 0.074; in assay [9], -0.191; in assay [10], -0.086.
As for SNX5 (UniProt Q9Y5X3), the log2 fold change in assay [1] was -0.022; in assay [2], -0.275; in [3], -0.332 (active); in assay [4], -0.037; in assay [5], 0.078; in assay [6] it was 0.108. For the same target, the log2 fold change in [7] was 0.09; in assay [8], -0.061; in [9] it was -0.006; in assay [10], -0.11.
Consider SYF2 (UniProt O95926), for which the log2 fold change is 0.099 in assay [1]; 0.089 in [2]; -0.032 in assay [3]; 0.101 in assay [4]; -0.022 in assay [5]; -0.11 in assay [6]. Further, the log2 fold change was -0.069 in assay [7], 0.016 in assay [8], 0.14 in assay [9] and -0.153 in assay [10].
Take SPG11 (UniProt Q96JI7): the log2 fold change in assay [1] is -0.395; in assay [2] it was -0.138; in [3], 0.145; in assay [4] it was -0.293; in assay [5], -0.25; in [6], -0.638. In addition, the log2 fold change in assay [7] was -0.233; in [8], 0.01; in assay [9], 0.041; in [10], -0.219.
Regarding ST6GAL1 (UniProt P15907), the log2 fold change is -0.101 in assay [1]; 0.089 in assay [2]; -0.079 in assay [3]; -0.004 in [4]; -0.106 in assay [5]; -0.045 in [6]. For the same target, the log2 fold change is 0.025 in assay [7], 0.024 in [8], 0.017 in [9] and -0.064 in [10].
For the target TBC1D9B (UniProt Q66K14), the log2 fold change in assay [1] was -0.194; in [2], -0.095; in [3], -0.07; in [4] it was -0.012; in assay [5], -0.085; in [6], -0.034. The log2 fold change in assay [7] is 0.173; in assay [8], 0.021; in [9], -0.176; in [10], -0.13.
As to SMPD4 isoform 4 (UniProt Q9NXE4), the log2 fold change in assay [1] is -0.008; in [2] it was -0.075; in assay [3], -0.141; in [4] it was -0.059; in assay [5], 0.033; in assay [6] it was 0.084. In addition, the log2 fold change in [7] is -0.039; in assay [8] it was 0.085; in assay [9], 0.012; in assay [10], 0.268.
On to SRPRA (UniProt P08240), for which the log2 fold change in assay [1] is -0.03; in [2], 0.017; in [3] it was -0.049; in [4], -0.045; in assay [5], 0.02; in [6], 0.033. The log2 fold change in assay [7] is 0; in assay [8] it was 0.021; in assay [9], 0.008; in assay [10], 0.015.
For STAT5B (UniProt P51692), the log2 fold change was -0.027 in [1]; -0.022 in assay [2]; -0.207 in assay [3]; -0.129 in [4]; 0.282 in assay [5]; 0.18 in [6]. Moreover, the log2 fold change in assay [7] is 0.15; in [8], 0.043; in assay [9], 0.045; in assay [10] it was 0.024.
Regarding THRAP3 (UniProt Q9Y2W1), the log2 fold change in assay [1] was -0.02; in assay [2] it was -0.076; in assay [3], -0.153; in assay [4] it was -0.037; in assay [5] it was 0.024; in assay [6], 0.021. The log2 fold change in assay [7] was 0.005; in assay [8], -0.169; in [9], -0.026; in assay [10], -0.257.
As to SNX11 (UniProt Q9Y5W9), the log2 fold change was -0.052 in assay [1]; -0.277 in assay [2]; -0.378 (active) in [3]; -0.052 in assay [4]; 0.097 in [5]; 0 in assay [6]. The log2 fold change in [7] is 0.233; in assay [8] it was 0.025; in assay [9], -0.023; in assay [10], -0.072.
For the target TLK1 (UniProt Q9UKI8), the log2 fold change was -0.062 in assay [1]; -0.074 in [2]; -0.063 in assay [3]; -0.034 in [4]; 0.042 in assay [5]; 0.027 in assay [6]. For the same target, the log2 fold change in assay [7] is 0.049; in assay [8], -0.002; in assay [9], 0.002; in assay [10] it was -0.074.
With SYMPK (UniProt Q92797), the log2 fold change in assay [1] was -0.018; in assay [2], 0.012; in assay [3], -0.287; in assay [4] it was -0.08; in assay [5], 0.025; in assay [6], 0.11. Besides, the log2 fold change in assay [7] is 0.051; in [8], 0.167; in assay [9], 0.033; in assay [10] it was -0.037.
As to TM9SF4 (UniProt Q92544), the log2 fold change is 0.024 in assay [1]; 0.064 in assay [2]; -0.061 in assay [3]; 0.032 in assay [4]; -0.01 in assay [5]; 0.146 in assay [6]. The log2 fold change in [7] was 0.044; in assay [8] it was 0.03; in assay [9], -0.011; in assay [10], -0.057.
